Experimental data published in the supplement of paper PMC3334620.
Whole data set: some 33,000 sequences, median “E-score (-0.5 to 0.5)” near -0.012, cut for the highest 2% near 0.29. What follows is part of a selection rich in the highest values, with near analogues and random picks from the rest.

target: T1, Ybr033w (UniProt P38073); assay: PBM E-score (8-mer binding enrichment) (E-score (-0.5 to 0.5)); higher = stronger / more preferred TF binding; details: protein concentration: 200 nM; construct: GST-full length
T1 sequence: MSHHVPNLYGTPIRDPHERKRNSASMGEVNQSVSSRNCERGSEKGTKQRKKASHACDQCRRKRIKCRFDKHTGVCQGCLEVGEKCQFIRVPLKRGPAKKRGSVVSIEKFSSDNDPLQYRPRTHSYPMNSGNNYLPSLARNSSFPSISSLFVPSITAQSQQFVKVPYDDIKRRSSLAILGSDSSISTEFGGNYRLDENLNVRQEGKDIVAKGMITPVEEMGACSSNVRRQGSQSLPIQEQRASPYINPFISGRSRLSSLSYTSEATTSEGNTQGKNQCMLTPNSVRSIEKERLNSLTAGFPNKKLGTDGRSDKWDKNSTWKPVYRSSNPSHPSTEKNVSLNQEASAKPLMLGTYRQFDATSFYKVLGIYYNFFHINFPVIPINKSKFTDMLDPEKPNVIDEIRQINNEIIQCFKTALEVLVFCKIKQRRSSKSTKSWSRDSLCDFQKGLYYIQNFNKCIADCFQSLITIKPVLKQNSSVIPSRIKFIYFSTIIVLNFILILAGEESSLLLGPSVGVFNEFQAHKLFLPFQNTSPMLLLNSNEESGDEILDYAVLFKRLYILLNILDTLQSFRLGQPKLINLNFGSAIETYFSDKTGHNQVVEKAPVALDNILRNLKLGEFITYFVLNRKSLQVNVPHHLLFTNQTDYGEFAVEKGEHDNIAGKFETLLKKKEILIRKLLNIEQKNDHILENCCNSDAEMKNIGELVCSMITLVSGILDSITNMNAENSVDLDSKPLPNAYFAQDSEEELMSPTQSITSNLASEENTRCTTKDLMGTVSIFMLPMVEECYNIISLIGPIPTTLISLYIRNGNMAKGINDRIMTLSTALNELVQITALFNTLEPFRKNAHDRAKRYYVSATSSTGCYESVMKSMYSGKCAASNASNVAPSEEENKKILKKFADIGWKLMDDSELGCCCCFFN
Outline: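 Using PURExpress in vitro transcription/translation, GST-tagged yeast transcription factors were made in full-length or DNA-binding-domain form. These were applied at about 100-200 nM to double-stranded universal all-10-mer Agilent arrays, and bound protein was detected with fluorescent anti-GST. Scans were normalised with masliner before the Universal PBM Analysis Suite assigned E-scores to ungapped eight-base words pooled with their reverse complements.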

Row | Sequence | PBM E-score
1 | TAAAATTA | 0.288
2 | AATGTAAG | 0.288
3 | CATATTTC | 0.213
4 | AATTGACC | 0.0241
5 | AATCGTCA | -0.0213
6 | AGGGAACA | 0.249
7 | GCGCGATA | 0.181
8 | ATTCCGGG | 0.188
9 | GGGAACAC | 0.0998
10 | AATATACA | 0.316
11 | ACAGCACA | 0.144
12 | AAAAGCCA | 0.3
13 | CGTAGATA | 0.0341
14 | TCAGAAAA | 0.0198
15 | GTAATTAA | 0.105
16 | ACGGATAT | 0.192
17 | CAAGTGGC | 0.0512
18 | CGTATAGC | -0.0573
19 | AGTTGGAT | 0.288
20 | AACATAAC | 0.281
21 | GGGGGTAC | -0.254
22 | AATTTCGA | 0.0715
23 | CGTATTAA | 0.108
24 | CAGGAAAA | 0.387
25 | GTATATAA | 0.168

Row | Sequence | PBM E-score
26 | AGAACATA | 0.192
27 | ACGGAAGA | 0.338
28 | AACTAATT | 0.293
29 | AATCGGGG | -0.125
30 | CAGCCGTC | -0.0893
31 | TATAGGAA | 0.232
32 | TCCTCGAA | 0.126
33 | CAACAATC | 0.256
34 | CTGCTCTC | -0.153
35 | AGGGGAAG | -0.272
36 | AACCTTGT | -0.194
37 | GCGGATAA | 0.416
38 | GATTGCAA | 0.171
39 | AAAAACCG | 0.134
40 | CATGCGAG | -0.217
41 | AATTCCGC | 0.172
42 | AGATTCTG | -0.0373
43 | AGTTTATA | 0.215
44 | CGGAAGAC | 0.00735
45 | AAAATGAT | 0.369
46 | ATTATCCC | 0.321
47 | ATAATGAG | 0.0777
48 | ACAATAAA | 0.14
49 | ATAGCCAT | 0.0973
50 | GTATAAAA | 0.289

Row | Sequence | PBM E-score
51 | CGCATAAA | 0.297
52 | GGATAGTA | 0.206
53 | CCAGATCG | -0.0568
54 | CCTAGCCG | -0.157
55 | ATAAATAG | 0.254
56 | AAAAACCC | 0.164
57 | TCTGCGCA | 0.0104
58 | ATTGGCTA | 0.117
59 | ACATAAGC | 0.0339
60 | CAGACGAG | -0.108
61 | GATAATTA | 0.361
62 | CGAATAAA | 0.145
63 | CATTCTGG | -0.15
64 | AACAGGTG | -0.0949
65 | GTGATTAA | 0.291
66 | CGATGAAC | -0.00159
67 | GATTATCC | 0.396
68 | GTCGTTTA | 0.0819
69 | ATTATCGG | 0.0549
70 | GCAGTCCA | -0.029
71 | ATTATCCA | 0.341
72 | CGTGAACA | 0.00947
73 | CCCATCAA | 0.101
74 | CGGGGTAG | -0.177
75 | CAGGAACA | 0.401

Row | Sequence | PBM E-score
76 | TGGATTAA | 0.38
77 | CGGTTGGA | 0.0125
78 | TCCACACA | 0.111
79 | TACAAGCA | 0.189
80 | GAAAGTAC | 0.0791
81 | CAATATCA | 0.171
82 | GTATATTA | 0.257
83 | ATATAATA | 0.34
84 | GCCGGAAA | 0.302
85 | AAAGGATG | 0.163
86 | AAAAGTAT | 0.13
87 | TGTTAAAA | 0.226
88 | CAGGCATC | 0.00941
89 | AGCTCACG | -0.088
90 | AGGCATAA | -0.0986
91 | CCGAATAC | 0.105
92 | CAAATAGG | 0.00709
93 | CTTAGAAA | 0.138
94 | AAAATATA | 0.28
95 | AAACCATG | 0.0309
96 | ATAAAATA | 0.344
97 | ATTATAAT | 0.205
98 | ATCTAAGC | 0.0351
99 | GACCTATC | -0.0417
100 | GAAAAACC | 0.386

Row | Sequence | PBM E-score
101 | AAGCAACA | 0.117
102 | CTACAAAC | 0.152
103 | CTGGTGCA | -0.31
104 | AGATAGGA | 0.00058
105 | CGAGACCA | -0.0425
106 | CCTACCGC | -0.292
107 | ATAAGGAT | 0.297
108 | AATGCGAG | 0.291
109 | AGGGTGAT | -0.055
110 | GAAGGCCC | -0.223
111 | ATATTTTA | 0.3
112 | AGTACAAA | 0.114
113 | TAACCAAA | 0.186
114 | AGTTAATC | 0.368
115 | AACAATAT | 0.375
116 | AGAAACCC | 0.0994
117 | AGTCTCAC | -0.0327
118 | ACCAGCAT | 0.0255
119 | AGATTTTA | 0.109
120 | AAAGGAAA | 0.303
121 | CTTGAAAA | 0.207
122 | GGCCATTA | 0.0667
123 | CACTTGGG | -0.0516
124 | CAGGGTAC | -0.158
125 | CAAACTGA | 0.14

Row | Sequence | PBM E-score
126 | AACAATTA | 0.366
127 | AGGATTTA | 0.228
128 | CCCAAGCA | -0.0848
129 | CATTGAAG | -0.0671
130 | CCGAAGTC | -0.0348
131 | AGAAAAAT | 0.269
132 | AGTAATTG | 0.129
133 | GGTTAATA | 0.209
134 | AAACTGGA | 0.0838
135 | GGTTAAGA | 0.0725
136 | ACTCCTCA | -0.135
137 | CATTTCGG | -0.0324
138 | TGGAAAAA | 0.458
139 | CAGTGCCG | -0.105
140 | AAATAAGC | 0.0677
141 | AGTGCTTA | -0.00926
142 | AAAGCTTC | -0.0172
143 | CATCCTGC | -0.163
144 | TACGGGGA | -0.183
145 | GAAATCTC | -0.0338
146 | CTATATTC | 0.215
147 | GAGCTCAC | -0.27
148 | CAATATAA | 0.284
149 | AATTCCCA | 0.171
150 | AATAATTG | 0.256

Row | Sequence | PBM E-score
151 | ATTGATGG | 0.213
152 | ATTACAAA | 0.318
153 | GTTAATCA | 0.277
154 | AAATAAAA | 0.233
155 | CCCAGTTA | -0.0098
156 | CATTTATC | 0.278
157 | CCGACTCC | -0.185
158 | CCGGAAGC | 0.0751
159 | GACTCCCA | -0.305
160 | GAATTATA | 0.307
161 | GTTCAGCA | -0.0295
162 | TCGGATAA | 0.335
163 | GAGAAAAA | 0.155
164 | ATCCGGGG | 0.181
165 | AAGAAATT | 0.281
166 | AATAATAG | 0.202
167 | AAACTTCG | 0.0988
168 | AATTAACA | 0.295
169 | ATAAAAAA | 0.164
170 | ATATATCC | 0.372
171 | TAAAATGA | 0.217
172 | AATATCAG | 0.299
173 | ATTGAGTA | 0.29
174 | TACCGGAA | 0.27
175 | ATTCTTAA | 0.0371

Row | Sequence | PBM E-score
176 | CTCTCTCC | -0.21
177 | CAATGAAG | 0.0396
178 | ATTAATAG | 0.373
179 | CACTTTAG | 0.112
180 | GAATACTC | 0.0489
181 | CCAGAGCA | -0.0441
182 | AGGATCAC | -0.0786
183 | ATTTTTTG | 0.274
184 | CTAACGAA | 0.0607
185 | AATTAAAC | 0.377
186 | GCAATTTA | 0.307
187 | GATACCCA | 0.0285
188 | ACCGGCCA | -0.314
189 | TAAGCAAA | 0.179
190 | CTTTAATC | 0.145
191 | AATCTCAA | 0.0508
192 | CAATAAAA | 0.225
193 | AAAGCTTG | 0.147
194 | TATTGCAA | 0.246
195 | TATTAATA | 0.101
196 | AAACTACG | 0.0517
197 | CCGGAACC | -0.16
198 | ATTAAACA | 0.312
199 | GAGACGCC | -0.0848
200 | CTGTGAGC | -0.0445

Row | Sequence | PBM E-score
201 | AGATTCTA | 0.106
202 | AATTGTCC | 0.163
203 | AATGATAG | 0.215
204 | AGCTAGAG | -0.0778
205 | TCAGAGCA | -0.114
206 | ATTCACAG | 0.0908
207 | CTGTAGGA | 0.0305
208 | AGCTCTTC | 0.0781
209 | CGGAATAC | 0.186
210 | CATGGTGA | 0.137
211 | CCGGATAC | -0.0612
212 | CTAAACAA | 0.112
213 | GCATCGCC | -0.17
214 | ATAAATTA | 0.375
215 | GCGGATGA | 0.0612
216 | ACTATTTA | 0.235
217 | ATAACAAT | 0.165
218 | AATTCCGT | 0.312
219 | CCTGAGCA | -0.075
220 | AACTAATA | 0.298
